According to PubChem BioAssay AID686978 (National Center for Advancing Translational Sciences (NCATS), 2013):
The whole screen tested about 420,000 compounds, of which about 64,000 (15%) were called active. Roughly 27% stayed inconclusive and do not appear here. Calls come from the whole dose curve; as a rule, active = well fitted inhibition curve with a large enough effect; inconclusive = small, poorly fitted or top-dose-only effect; inactive = flat fitted curve, though single readings scatter. These entries were drawn from the full list.

Experiment: qHTS for Inhibitors of human tyrosyl-DNA phosphodiesterase 1 (TDP1): qHTS in cells in absence of CPT; note: nearly all actives have a fitted effect of over 55% in size
Conditions: DT40 Tdp1-/- hTDP1 cells, no CPT, ATP luminescence, 48 h; activity change, negative = growth inhibition: at 46.2 µM (top of the series)
Procedure, shortened: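 Luminescent ATP content (CellTiter-Glo) served as the growth readout. Knockout chicken DT40 cells expressing human TDP1 were exposed to compounds without camptothecin for a minimum 48 hr at 37 °C.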
% is set by controls: 0 for no effect and ±100 for the full control effect; potency is the fitted concentration of half-maximal effect.

Row | Structure (SMILES) | activity change, negative = growth inhibition | Potency
1 | CCC(C)(C)C1CCC(=NNC(=O)c2ccc(Br)o2)CC1 (stereo unspecified) | -31.9% (inactive) | 
2 | O=C(Nc1ccc(C(=O)O)cc1)/C(=C\c1ccccc1)NC(=O)c1ccc(Br)cc1 | 2.35% (inactive) | 
3 | COCCCn1cc(CN2CC(N(C)C)CS2(=O)=O)nn1 (stereo unspecified) | -7.87% (inactive) | 
4 | CCC(C)OC(=O)C(C)Oc1ccc(-c2ccccc2)cc1 (stereo unspecified) | -4.46% (inactive) | 
5 | CCCNC(=S)N1CCC(NC(=O)c2ccc(OC)cc2)CC1 | -23% (inactive) | 
6 | CCOC(=O)c1nc(C)n(-c2ccc(Cl)cc2Cl)n1 | -12.1% (inactive) | 
7 | COc1ccccc1NC(=O)CN1CCN(S(=O)(=O)c2ccc(Br)cc2)CC1 | -0.0441% (inactive) | 
8 | Cc1ccc(S/C(=N\S(=O)(=O)c2ccc(Cl)cc2)c2ccccc2)cc1 |  | 10.3 µM (active)
9 | Cn1nc(C(F)(F)F)c2cc(NC(=O)OCC(C)(C)C)sc21 | -12.7% (inactive) | 
10 | Cn1c(=O)c2c(SCC(=O)NCC3CCCO3)nc(-c3ccccc3F)nc2n(C)c1=O (stereo unspecified) | -26.5% (inactive) | 
11 | COc1ccc(CNS(=O)(=O)c2ccc(-c3cnc(C4CC4)o3)cc2)cc1 |  | 13 µM (active)
12 | CS(=O)c1ccc(/C=C2\C=Cc3ccccc32)cc1 (stereo unspecified) |  | 20 µM (active)
13 | O=C(Cn1ccc2cc(S(=O)(=O)N3CCCC3)ccc21)NCc1ccccc1 |  | 9.2 µM (active)
14 | COC(=O)C1=C(C)NC(=O)/C1=C/c1ccc(CNS(=O)(=O)c2ccc(C)cc2)o1 | -16.5% (inactive) | 
15 | CC(C)CNC(=O)c1cc(-c2ccc(Br)cc2)on1 | -14.2% (inactive) | 
16 | CN(C)C(CNC(=O)c1ccc(OCc2cn3ccccc3n2)cc1)c1ccco1 (stereo unspecified) | -1.5% (inactive) | 
17 | CCC(C)(C)n1nnnc1C(c1ccccc1OC)N1CCSCC1 (stereo unspecified) | -21% (inactive) | 
18 | CC[C@]12c3[nH]c4ccc(OC)cc4c3CCN1C(=O)C(CC(=O)NCCN1CCOCC1)C[C@@H]2C(=O)N1CCN(C(=O)C2CC2)CC1 (stereo partly specified) | -4.6% (inactive) | 
19 | O=c1ccn([C@@H]2O[C@H](COP(=O)(O)OP(=O)(O)OP(=O)(O)O)[C@@H](O)[C@H]2O)c(=O)[nH]1 | -7.87% (inactive) | 
20 | COc1ccccc1C(=O)OCC(=O)Nc1cccc(S(=O)(=O)NC2=NCCCCC2)c1 | -28.2% (inactive) | 
21 | N#CCc1ccc(NC(=O)c2ccccc2C(=O)Nc2ccc(CC#N)cc2)cc1 | -5.04% (inactive) | 
22 | O=S(=O)(c1ccc(F)cc1)N1CCN(C(=S)NC2CCCC2)CC1 | -6.98% (inactive) | 
23 | Cc1oc(C(N)=O)cc1COc1ccc(C(N)=O)cc1 | -8.07% (inactive) | 
24 | O=C(OCC(=O)N1CCCC1)c1ccc(Cl)nc1 | 0.594% (inactive) | 

Row | Structure (SMILES) | activity change, negative = growth inhibition | Potency
25 | CC1=NN(C(=O)CCCc2ccccc2)C(O)(C(F)(F)F)C1 (stereo unspecified) | 0.642% (inactive) | 
26 | CC(=O)Nc1ccc(S(=O)(=O)N2CCN(S(=O)(=O)c3cccs3)CC2)cc1 | -1.48% (inactive) | 
27 | CN(CC(O)COc1ccc(S(=O)(=O)N2CCOCC2)cc1Cl)C1CCCCC1 (stereo unspecified) | -2.06% (inactive) | 
28 | CCOc1ccc(-n2c(O)c(/C=N/Nc3nnc(C)c(=O)[nH]3)c3ccccc3c2=O)cc1 |  | 0.92 µM (active)
29 | FC(F)(F)c1nnc2sc(-c3ccco3)nn12 | 15.9% (inactive) | 
30 | Cc1noc(C)c1C(=O)NC(C)c1ccc2c(c1)OCO2 (stereo unspecified) | -10.6% (inactive) | 
31 | COCCn1c(SCC(=O)Nc2ccccc2F)nc2c(c1=O)SCC2 | -2.31% (inactive) | 
32 | CCC1CCc2c(sc(NC(C)=O)c2C#N)C1 (stereo unspecified) | -4.74% (inactive) | 
33 | Cc1cccc(OCC(O)Cn2c(N3CCCCC3)nc3c2c(=O)[nH]c(=O)n3C)c1 (stereo unspecified) |  | 23.1 µM (active)
34 | O=C(COC(=O)c1ccc(S(=O)(=O)N2CCc3ccccc3C2)cc1)NC(=O)NCc1ccco1 | -28.8% (inactive) | 
35 | CCOC(=O)c1c(S(=O)(=O)N2CCCC(C(=O)NCc3cccc(C)c3)C2)c(C)n(C)c1C (stereo unspecified) | -4.19% (inactive) | 
36 | Cc1c(CCO)c(=O)n(-c2ccccc2)n1S(=O)(=O)c1ccc(F)cc1 | -27.5% (inactive) | 
37 | CC(C)NC(=O)COCc1cc(-c2ccc3c(c2)OCO3)on1 | -26.5% (inactive) | 
38 | COc1ccc(-c2nnc(SCC(=O)Nc3cccnc3Cl)n2C)cc1 | 0.301% (inactive) | 
39 | CC(C)c1ccc(NC(=O)c2ccc3c(O)c(S(=O)(=O)c4ccccc4)c(=O)[nH]c3c2)cc1 | -26.3% (inactive) | 
40 | C[n+]1ccc(/C=C/c2c[nH]c3ccccc23)cc1 |  | 0.651 µM (active)
41 | CCN1C[C@@H]2[C@@H]3C(=O)N(Cc4ccccc4)C(=O)[C@@H]3[C@](Cc3ccccc3)(C(=O)OC)N2C1=NC1CCCCC1 |  | 16.4 µM (active)
42 | COc1ccccc1-c1ccnc(-n2ncc(C(=O)NCCCN3CCOCC3)c2C)n1 | -3.07% (inactive) | 
43 | NC(=O)CC(NC(=O)Cc1cccc2ccccc12)c1ccc(NCc2cc(F)ccc2F)c([N+](=O)[O-])c1 (stereo unspecified) |  | 29.1 µM (active)
44 | CC1Cc2ccccc2N1C1=CC(=O)CC(C)(C)C1 (stereo unspecified) | 3.77% (inactive) | 
45 | C=CC(C1=CC(=O)C=CC1=O)c1ccc(O)cc1 (stereo unspecified) |  | 1.84 µM (active)
46 | CC(=O)c1ccc[n+](C(C)CCC(C)[n+]2cccc(C(C)=O)c2)c1 (stereo unspecified) | -1.47% (inactive) | 
47 | COc1cccc(/C=C/C(=O)OCC(=O)N2CCCc3ccccc32)c1 | 1.84% (inactive) | 
48 | CCC(C)c1ccc(NC(=S)N2CCCC2)cc1 (stereo unspecified) |  | 10.3 µM (active)

Row | Structure (SMILES) | activity change, negative = growth inhibition | Potency
49 | COC(=O)c1ccccc1Sc1c(/C=N/OCc2ccc(Cl)cc2)c(C(F)(F)F)nn1C |  | 20.6 µM (active)
50 | O=C(NN1CCOCC1)c1cccc(F)c1 | -5.34% (inactive) | 
51 | Cc1ccc(C)c2[nH]c(=O)c(CCNC(=O)c3cccs3)cc12 | -24.4% (inactive) | 
52 | CC1CCCN(Cc2c(O)ccc3c(=O)c(Oc4ccc(C(C)(C)C)cc4)c(C(F)(F)F)oc23)C1 (stereo unspecified) | -17.9% (inactive) | 
53 | COc1ccc(NC(=O)CSc2nnc(Cc3ccccc3)c(=O)n2N)cc1 | -10.7% (inactive) | 
54 | CCn1cc(S(=O)(=O)c2cccc(C)c2)c(=O)c2cc(F)c(N3CCN(C)CC3)cc21 | 6.93% (inactive) | 
55 | C[C@H](CO)N1C[C@H](C)[C@H](CN(C)CC2CC2)Oc2ccc(NC(=O)CCN3CCOCC3)cc2C1=O | -4.56% (inactive) | 
56 | COc1cc(C(=O)N2CCC(c3ccncc3)CC2)cc(OC)c1OC | -23.6% (inactive) | 
57 | O=C(CCc1c[nH]c2ccccc12)NCCOc1ccccc1 | -22.9% (inactive) | 
58 | COc1ccc(CCNC(=O)CCc2ccccc2O)cc1OC | -27.5% (inactive) | 
59 | COc1ccc(NC(=O)C2Cc3c(-c4ccc(Cl)cc4)ccnc3O2)cc1 (stereo unspecified) |  | 13 µM (active)
60 | CS(=O)(=O)c1ccc(-c2nnc(NC(=O)c3ccc4c(c3)OCCO4)o2)cc1 | -19.6% (inactive) | 
61 | S=c1[nH]nc(-c2ccco2)n1/N=C/c1ccccc1 | 0.392% (inactive) | 
62 | CC1(C)NC(=O)N(CC(=O)N2CCN(S(=O)(=O)c3ccccc3F)CC2)C1=O | 3.77% (inactive) | 
63 | COCCCNC(=O)C1CCN(c2ccc(N3CCOCC3)nn2)CC1 | 0.0826% (inactive) | 
64 | CC(C)N(C(=O)Cn1cc(SCC(=O)N2CCCC2)c2ccccc21)C(C)C | 4.08% (inactive) | 
65 | CCOC(=O)C1=CC[C@@H](c2ccccc2)N(S(=O)(=O)c2ccc(C)cc2)[C@H]1c1ccc(CC)cc1 |  | 16.4 µM (active)
66 | N#C/C(=C/c1ccc(-c2ccccc2[N+](=O)[O-])o1)C(=O)NCCN1CCCCC1 | -14.1% (inactive) | 
67 | Cc1cccc(NC(=O)c2ccc(OCC(=O)NCc3ccccc3)cc2)c1C | -22.1% (inactive) | 
68 | O=C(Oc1ccccc1)c1ccc2nccnc2c1 | 2.88% (inactive) | 
69 | CC(C)c1ccc(Nc2nnc(SCC(=O)c3nnc(-c4ccccc4)o3)s2)cc1 |  | 11.6 µM (active)
70 | Cc1cc(NC(=O)CN2C(=O)NC(CCc3ccccc3)C2=O)no1 (stereo unspecified) | 14.2% (inactive) | 
71 | O=C(Cn1cc(C(F)(F)F)ccc1=O)Nc1ccc2c(c1)OCCO2 | -7.57% (inactive) | 
